Compound activity (PubChem BioAssay)
This is a sample that favours compounds with a hit; in the whole collection about 1.9% have one here.
Fam108B counter – counter-screen for RBBP9 inhibitors: inhibitors of mouse Fam108B; recombinant Fam108B, FP-Rh probe fluorescence polarization; inhibition, % at 9.51 µM; 0.33% of 300,000 active; AID 1947;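 active means inhibition above the screen mean inhibition plus 3 SD, computed separately per campaign, cut at about 18% in these data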;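 further: inhibitors lower polarization as less probe binds the enzyme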
PME-1 primary – blocks human protein phosphatase methylesterase 1; inhibition, % at 5.9 µM; recombinant PME-1, FP-Rh probe fluorescence polarization; Q9Y570; 0.53% of 320,000 active; AID 2130;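 active means inhibition above the campaign mean of all compounds plus 3 SD, cut at about 26% in these data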;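 further: competitive labeling of PME-1 active site by serine hydrolase directed probe; 0% = PME-1 with DMSO and 100% = wells lacking PME-1 enzyme; inhibitors block probe labeling so polarization falls and inhibition rises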
Target sequence (Q9Y570 whole entry, looked up): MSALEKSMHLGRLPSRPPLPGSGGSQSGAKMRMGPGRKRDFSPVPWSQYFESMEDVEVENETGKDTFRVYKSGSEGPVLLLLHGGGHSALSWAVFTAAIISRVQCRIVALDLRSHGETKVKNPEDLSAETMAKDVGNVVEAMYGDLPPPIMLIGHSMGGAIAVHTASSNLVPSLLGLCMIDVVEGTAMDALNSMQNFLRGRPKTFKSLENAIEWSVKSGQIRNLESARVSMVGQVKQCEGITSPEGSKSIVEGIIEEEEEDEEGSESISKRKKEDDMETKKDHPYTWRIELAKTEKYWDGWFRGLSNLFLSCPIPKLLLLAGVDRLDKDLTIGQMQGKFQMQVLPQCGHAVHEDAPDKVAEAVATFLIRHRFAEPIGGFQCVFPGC
GSTO1 inh – counter-screen for RBBP9 inhibitors: inhibitors of human GSTO1. P78417. recombinant GSTO1, activity-based probe fluorescence polarization. inhibition, % at 5.96 µM. 1.1% of 300,000 active;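 active means inhibition above the campaign mean inhibition plus 3 SD, cut at about 35% in these data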;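 further: 0% = GSTO1-1 with DMSO and 100% = wells lacking GSTO1-1 enzyme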
LYPLA1 counter – LYPLA1 (human) inhibition in PME1 counter-screen; O75608; recombinant LYPLA1, FP-Rh probe fluorescence polarization; inhibition, % at 5.9 µM; 0.16% of 320,000 active; AID 2174;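 active means inhibition above the mean of all tested compounds plus 3 SD, set per campaign, cut at about 14% in these data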;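 further: inhibitors block serine hydrolase probe labeling of LYPLA1 so polarization falls; 0% = enzyme with DMSO and 100% = wells lacking LYPLA1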
Target sequence (O75608 whole entry, looked up): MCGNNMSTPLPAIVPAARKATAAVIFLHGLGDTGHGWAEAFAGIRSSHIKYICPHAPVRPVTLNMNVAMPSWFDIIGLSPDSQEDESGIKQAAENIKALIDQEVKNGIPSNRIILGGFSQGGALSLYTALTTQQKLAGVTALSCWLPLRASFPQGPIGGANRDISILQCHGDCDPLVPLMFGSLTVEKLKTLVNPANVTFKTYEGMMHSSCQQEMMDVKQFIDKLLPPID
LYPLA2 inh – LYPLA2 (human) inhibition in PME1 counter-screen; AID 2177; 0.38% of 320,000 active; O95372; inhibition, % at 5.9 µM; recombinant LYPLA2, FP-Rh probe fluorescence polarization;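 active means inhibition above the screen-wide mean plus 3 SD, limit set per campaign, cut at about 26% in these data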;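 further: 0% = LYPLA2 with DMSO and 100% = wells lacking LYPLA2 enzyme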
PREPL inhibitor – human PREPL enzyme inhibition | Q4J6C6 | recombinant PREPL, fluorescence polarization activity-based probe | inhibition, % at 5.96 µM | 0.68% of 320,000 active | AID 2751;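 further: 0% = enzyme with DMSO and 100% = wells lacking enzyme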
Fam108b confirm – confirmation of mouse Fam108b serine hydrolase inhibitors. AID 1978. recombinant Fam108b, FP-Rh probe fluorescence polarization. inhibition, % at 9.51 µM. shares compounds with Fam108B counter. 44% of 930 active;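 active means inhibition above a limit from the primary screen, the mean over all compounds plus 3 SD, cut at about 19% in these data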;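 further: 0% = median of active Fam108b wells and 100% = catalytically dead S170A mutant; inhibitors free the probe so polarization falls as inhibition rises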
Fam108b ABPP HTS – mouse ABHD17B inhibition; shares compounds with Fam108B counter; recombinant Fam108b, gel-based ABPP, fluorophosphonate probe; inhibition, % at 20 µM; 44% of 260 active; AID 588649; in the data active means inhibition above about 40%
GSTO1 inh conf – confirmation of human GSTO1 inhibitors | shares compounds with GSTO1 inh | recombinant GSTO1, probe fluorescence polarization | 54% of 2,400 active | inhibition, % at 5.96 µM | AID 2176;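 active means inhibition above the primary screen's cutoff, its mean inhibition plus 3 SD, cut at about 35% in these data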;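 further: loss of polarization as inhibitors block binding of rhodamine sulfonate ester activity probe; 0% = GSTO1 with DMSO and 100% = wells lacking GSTO1 enzyme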
GSTO1 recomb ABPP – blocks recombinant human glutathione S-transferase omega 1; shares compounds with GSTO1 inh; inhibition, % at 1 µM; recombinant GSTO1, gel ABPP SE-Rh probe fluorescence; 30% of 130 active;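 active means inhibition of the enzyme GSTO1 above about 75%, limit read from the data; inactive means inhibition below that limit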
LYPLA1 conf – LYPLA1 (human) inhibition, confirmation counter-screen. shares compounds with LYPLA1 counter. recombinant LYPLA1, FP-Rh probe fluorescence polarization. inhibition, % at 5.9 µM. 69% of 480 active;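 active means mean inhibition across replicates above the hit cutoff set in the primary screen, cut at about 15% in these data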;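 further: loss of FP-Rh probe labeling of LYPLA1 seen as lower polarization; 0% = LYPLA1 with DMSO and 100% = wells lacking LYPLA1 enzyme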
LYPLA2 confirm – LYPLA2 (human) inhibition, confirmation counter-screen; 72% of 1,100 active; recombinant LYPLA2, FP-Rh probe fluorescence polarization; inhibition, % at 5.9 µM; AID 2232; shares compounds with LYPLA2 inh;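 active means mean inhibition across replicates above the hit cutoff set in the primary screen, cut at about 26% in these data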;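 further: blocked labeling of the enzyme by serine hydrolase FP-Rh probe lowers polarization; 0% = enzyme with DMSO and 100% = wells lacking LYPLA2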
PREPL inh cf – human PREPL inhibition, confirmation; shares compounds with PREPL inhibitor; recombinant PREPL, fluorescence polarization activity probe; inhibition, % at 5.96 µM; 67% of 2,000 active;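 further: 0% = protein with DMSO and 100% = wells lacking protein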
Active calls of the source: *; / = not tested or not shown; ! = not confirmed by another sample. Unless noted, no stated cut-off is given here; in the data, active means inhibition above about 43%; inactive means the rest.

SMILES | Fam108B counter | PME-1 primary | GSTO1 inh | LYPLA1 counter | LYPLA2 inh | PREPL inhibitor | GSTO1 inh conf | others
O=[N+]([O-])O[C@H]1CO[C@H]2[C@@H]1OC[C@H]2O[N+](=O)[O-] | -2 | -3 | 9 | -1 | 0 | -4 | /
CCCCn1c(C)c(C(=O)OCC)c2c(CN3CCCC3)c(O)ccc21 | 46* | 27* | 20 | -2 | -3 | 55* | / | Fam108b confirm=2;PREPL inh cf=34
O=c1[nH]c(O)c(N=Nc2ccc(S(=O)(=O)N3CCOCC3)cc2)c(=O)[nH]1 | 1 | -2 | 38* | -1 | -2 | 9 | 46*
O=[N+]([O-])c1ccc(NCc2ccccc2)c2nonc12 | 21* | 56* | 21 | 53* | 64* | 38 | / | Fam108b confirm=38*;Fam108b ABPP HTS=0;LYPLA1 conf=36*;LYPLA2 confirm=50*
Cc1ccccc1N1C(=O)/C(=C/c2ccco2)C(=O)NC1=S | 77* | 17 | 36* | -15 | 47* | 46* | / | Fam108b confirm=68*;Fam108b ABPP HTS=70*;LYPLA2 confirm=32*
Cc1nc(CCl)cc(=O)[nH]1 | 0 | -1 | 69* | -1 | 5 | 9 | 77* | GSTO1 recomb ABPP=17
CN(C)[C@@H]1C(=O)C(C(N)=O)=C(O)[C@@]2(O)C(=O)C3=C(O)c4c(O)cccc4[C@@](C)(O)C3[C@H](O)C12 (stereo partly drawn) | 32*! | -8 | 62* | -8 | -6 | 13 | 66*! | Fam108b confirm=34*
COc1ccc2[nH]c(C)c(CCNCc3cc(OC)c(OC)c(OC)c3)c2c1 | 12 | -10 | 0 | 6 | 4 | 2 | /
COc1cc2c(cc1O)[C@@H]1Cc3ccc(OC)c(O)c3CN1CC2 | 4 | 8 | 69* | 2 | 8 | 10 | 6
CCN(CC)C(=O)c1ccc2c(c1)C1C(Cl)C(Sc3ccccc3[N+](=O)[O-])CC1C(C(=O)O)N2 (stereo not drawn) | 47* | 14 | 52* | 0 | 2 | 39 | 49* | Fam108b confirm=7
Cc1ccccc1-n1c(O)c(C=Nc2ccc(N(C)C)cc2)c(=O)[nH]c1=O | 2 | 6 | 45* | 7 | 15 | 12 | 6
COC(=O)C1=C(c2cc3ccccc3o2)C[C@@H]2CC[C@H]1N2C(=O)NCc1cccc2ccccc12 | -10 | -8 | -5 | -4 | -10 | -49 | /
CCCCNC(=O)Nc1ccc(C(O)(C(=O)OCC)C(F)(F)F)cc1 (stereo not drawn) | -1 | -6 | 2 | -1 | -3 | -5 | /
Nc1c(C(=O)NCCc2ccccc2)c2nc3ccccc3nc2n1CCN1CCOCC1 | 11 | 11 | 10 | -5 | -6 | 41 | /
C=CCn1c(O)c(C(CC)=Nc2ccc(N(C)C)cc2)c(=O)[nH]c1=O | 3 | 14 | 65* | -5 | -5 | 10 | 3
CN1CCc2c([nH]c3ccccc23)C1 | -3 | 4 | -8 | -1 | -2 | 11 | /
C[n+]1c(-c2ccccc2)c2cc(N)ccc2c2ccc(N)cc21 | 104* | 116* | 104* | 89* | 116* | 142* | 90* | Fam108b confirm=70*;Fam108b ABPP HTS=40*;LYPLA1 conf=68*;LYPLA2 confirm=76*;PREPL inh cf=124*
CC(=O)O[C@H]1CC[C@@]2(C)C(=CC(=O)C3C2CC[C@@]2(C)C3C[C@H](OC(C)=O)[C@@H]2OC(C)=O)C1 (stereo partly drawn) | / | / | / | / | / | -5 | /
N/C(=N\N=C/c1ccc(-c2ccc(O)c(C(=O)O)c2)o1)N[N+](=O)[O-] | 19* | -6 | 40* | -4 | -7 | 8 | 57* | Fam108b confirm=24*
COc1ccc(OC)c(NC(=O)N2C[C@H]3C[C@@H](C2)c2cccc(=O)n2C3)c1 | 5 | 2 | 2 | 1 | 1 | 7 | /
Cc1[nH]c2ccccc2c1CCN | 5 | 3 | 9 | -6 | -8 | 18 | /
CCN1CCN(Cc2cc3c(cc2[N+](=O)[O-])OCO3)CC1 | -6 | -3 | 38* | -4 | -4 | -7 | 19
C#CCOc1ccc2c(c1)c(C(C)=O)c(C)n2Cc1ccccc1 | 0 | 2 | -8 | -5 | -12 | 5 | /
Cn1nc(-c2ccc(OCC(=O)N3CCN(Cc4ccccc4)CC3)cc2)c2ccccc2c1=O | -2 | -1 | -3 | 0 | 11 | -13 | /
Nc1ccc2ccc3cccc[n+]3c2c1 | 5 | 4 | 33 | 3 | 8 | 38 | /
SMILES | Fam108B counter | PME-1 primary | GSTO1 inh | LYPLA1 counter | LYPLA2 inh | PREPL inhibitor | GSTO1 inh conf | others
CN(C(=O)c1ccc(Cl)nc1)C1(c2ccccc2Cl)CCCCC1=O (stereo not drawn) | 3 | -4 | -4 | 1 | -1 | -10 | /
O=C(C(=O)N1CCOCC1)c1cn(Cc2ccccc2)c2ccccc12 | 0 | 3 | 4 | -2 | -1 | 43 | /
CN(C)CP(=O)(O)CN(C)C=O | -11 | -7 | 2 | -1 | 0 | -5 | /
O=C(CCl)NCC1CCCO1 (stereo not drawn) | 5 | 5 | 51* | 2 | -2 | 1 | 65*
CCOCN(C(=O)CCl)c1c(C)cccc1CC | 0 | -7 | 83* | 4 | 3 | 8 | 92* | GSTO1 recomb ABPP=0
c1ccc(-c2[nH]c(-c3ccccc3)[n+](CC3CO3)c2-c2ccccc2)cc1 (stereo not drawn) | -3 | 2 | 84* | -1 | 6 | 2 | 84* | GSTO1 recomb ABPP=36
COC(=O)C1=C(c2cccc(C#N)c2)C[C@@H]2CC[C@H]1N2C(=O)N1CCCC1 | / | 0 | / | 5 | 8 | 5 | /
CN1CCN(C(=O)COc2ccc3ccccc3c2)CC1 | 1 | -8 | 5 | 4 | 2 | 6 | /
CC1CCCN(C(=O)CCl)C1 (stereo not drawn) | 2 | -1 | 66* | 2 | 15 | -5 | 84* | GSTO1 recomb ABPP=57
CN(C)C1C(=O)C(C(N)=O)=C(O)C2(O)C(=O)C3=C(O)c4c(O)cccc4C(C)(O)C3CC12 (stereo not drawn) | 9 | -7 | 70* | -2 | -2 | -1 | 28
Cc1ccccc1O | / | / | / | / | / | 17 | /
CN1CCc2cc(O)cc3c2[C@H]1Cc1ccc(O)c(O)c1-3 | 1 | 13 | 99* | -2 | 0 | 17 | 10
